PP5 primary – PP5 (human) phosphatase inhibition; P53041; purified PP5c, OMFP substrate fluorescence; inhibition, % at 6.7 µM; actives 0.18% (n = 320,000);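 active means inhibition above the campaign's mean inhibition across all tested compounds plus 3 SD, cut at about 9.5% in these data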
STK33 kinase inh – blocks human STK33 kinase activity; Q9BYT3; purified STK33, MBP phosphorylation, ADP-Glo luminescence; inhibition, % at 10 µM; actives 0.073% (n = 320,000); AID 2661;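 active means inhibition at or above 25%, using the most active replicate where run in duplicate; inactive means inhibition below 25%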
DYRK1A inh – blocks rat Dyrk1A kinase activity; Q63470; ADP-Glo luminescence, NFATc1 peptide; inhibition, % at 12.5 µM; actives 0.43% (n = 310,000); AID 504441; in the data active means inhibition above about 50%
PP1 inh – PP1-alpha (human) inhibition in PP5 counter-screen; P62136; purified PP1alpha, OMFP fluorescence; inhibition, % at 6.7 µM; actives 0.9% (n = 320,000);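 active means inhibition above the mean inhibition of all tested compounds plus 3 SD, computed separately for each screening campaign, cut at about 15% in these data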
Target sequence (P62136 whole entry, looked up): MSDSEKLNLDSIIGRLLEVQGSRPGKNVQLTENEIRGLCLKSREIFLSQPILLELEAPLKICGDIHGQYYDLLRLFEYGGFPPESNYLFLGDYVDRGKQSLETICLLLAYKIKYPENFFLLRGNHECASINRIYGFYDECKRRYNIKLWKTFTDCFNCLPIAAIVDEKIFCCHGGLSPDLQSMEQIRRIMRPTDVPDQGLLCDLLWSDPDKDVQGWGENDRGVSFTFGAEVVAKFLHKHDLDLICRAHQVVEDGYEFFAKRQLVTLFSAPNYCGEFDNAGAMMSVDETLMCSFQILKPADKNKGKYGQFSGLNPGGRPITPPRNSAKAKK
HIF activator – HIF pathway transcriptional activation; actives 0.32% (n = 300,000); activation, % at 7.5 µM (by protocol); AID 1910; U2OS HRE-luciferase reporter, luminescence; normalized: DMSO 0%, desferrioxamine 100%;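 active means mean activation of at least 10% of the iron chelator positive control signal, with at least half of replicates also reaching 10%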
PP1 confirm – human PP1 phosphatase inhibition, confirmation | shares compounds with PP1 inh | purified PP1alpha, OMFP substrate fluorescence | inhibition, % at 6.7 µM | actives 52% (n = 1,900);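 active means mean PP1 inhibition above a set limit taken from the earlier primary screen, cut at about 15% in these data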
PP5 counter – counter-screen for PP1 inhibitors: human PP5 phosphatase inhibition | shares compounds with PP1 inh | purified PP5c, OMFP fluorescence | inhibition, % at 6.7 µM | actives 4% (n = 1,900);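 active means mean PP5 inhibition over triplicate wells above about 9.5% taken from the earlier PP1 screen, limit read from the data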
A number is an active result; – = inactive; · = no result shown. Rows were chosen to be rich in hits. Some 1.5% of all compounds tested hit in one or more screens of this group.

SMILES | PP5 primary | STK33 kinase inh | DYRK1A inh | PP1 inh | HIF activator | PP1 confirm | PP5 counter
COc1ccc(C2CC(c3ccc(Br)cc3)=NN2C(=O)CSC2=NCCS2)cc1 (stereo not drawn) | – | – | – | 20 | – | – | –
COCC(=O)Nc1nc(-c2ccc(C)cc2)c(C)s1 | – | – | – | – | – | · | ·
O=C(COC(=O)CC1CCCC1)Nc1ccc(Br)cc1F | · | – | – | · | · | · | ·
Cc1ccc(-c2nc3n(n2)Cc2ccccc2-3)cc1 | – | – | – | – | – | · | ·
COc1ccc([N+](=O)[O-])cc1NC(=O)CS(=O)(=O)c1ccc(C)cc1 | – | – | – | – | – | · | ·
O=C(/C=C/c1ccc(Br)cc1)c1ccc(NC(=O)c2ccco2)cc1 | – | – | – | 22 | – | 22 | –
O=C(O)CC1(CC(=O)Nc2cccc(C(=O)O)c2)CCCC1 | – | – | · | – | – | · | ·
COc1ccc(C(CNC(=O)C(=O)NC2CCCCC2)N2CCN(C)CC2)cc1 (stereo not drawn) | – | – | – | – | – | · | ·
O=C(NCc1ccc2c(c1)OCO2)C12CN(Cc3ccccc3)CC1C(c1cccc([N+](=O)[O-])c1)=NO2 (stereo not drawn) | – | – | – | 25 | – | – | –
O=C(Nc1ccccn1)c1cc2cc([N+](=O)[O-])ccc2s1 | – | – | – | 21 | – | 18 | –
Cc1ccc(NC(=O)CCNS(=O)(=O)c2ccc3c(c2)CCC(=O)N3)cc1 | – | – | – | – | – | · | ·
CNc1cc(-n2nc(C)cc2-c2ccccc2)ncn1 | – | – | – | – | – | · | ·
Cc1cc(C)n2nc(C(=O)N/N=C/c3cccc(Cl)c3)nc2n1 | – | – | – | 18 | – | – | –
CN1CCN(c2ccc(NC(=O)c3ccc(-c4ccc(Cl)cc4)o3)cc2)CC1 | – | – | – | – | – | · | ·
COc1ccccc1CCC(=O)OCC(=O)c1c(N)n(CC(C)C)c(=O)n(C)c1=O | – | – | – | 83 | – | – | –
O=C(c1cccs1)N1N=C(c2ccccc2)CC1c1ccccc1O (stereo not drawn) | – | – | – | 25.0 | – | 18.9 | –
O=C(c1ccc2c(c1)OCO2)N1CCCN(C(=O)c2ccc3c(c2)OCO3)CC1 | – | – | – | – | – | · | ·
COC(=O)CSc1nc(N)c(C#N)c(CC(C)C)c1C#N | – | – | – | – | – | · | ·
O=C(Nc1cccc2nsnc12)c1cccs1 | – | – | – | – | – | · | ·
O=C(O)C1C2CCC(O2)C1C(=O)Nc1ccc(Br)cc1F (stereo not drawn) | 66 | – | · | 58 | – | – | 21
Clc1ccc(/C=C/c2ncc3ccccn23)cc1 | – | – | – | – | – | · | ·
Cc1ccc(-c2nc(CS(=O)CC(=O)NCCN3CCCCCC3)c(C)o2)cc1 (stereo not drawn) | – | – | – | – | – | · | ·
Cc1ccc(NC(=O)C2C3CCC(O3)C2C(=O)O)c(Br)c1 (stereo not drawn) | 73 | – | – | 67 | – | 20 | 28
Cc1ccc(S(=O)(=O)c2cc3c(=O)n4ccccc4nc3n(C3CCCCC3)c2=N)cc1 | – | – | – | – | – | · | ·
CCCCCCCCCCCCCCCC[n+]1cccc(C(=O)N(CC)CC)c1 | – | – | – | 30.6 | – | – | –
SMILES | PP5 primary | STK33 kinase inh | DYRK1A inh | PP1 inh | HIF activator | PP1 confirm | PP5 counter
Cc1[nH]c2ccccc2c1C(=O)C(C)OC(=O)C1CCC1 (stereo not drawn) | – | – | – | 28 | – | – | –
COc1cccc(NC(=O)N2CCCC2C(=O)NC23CC4CC(CC(C4)C2)C3)c1 (stereo not drawn) | – | – | – | – | – | · | ·
Oc1c(I)cc(Cl)c2cccnc12 | – | – | – | 19 | – | – | –
CC1=NN(c2ccccc2)C(=O)/C1=C/c1c(O)n(-c2ccc(F)c(Cl)c2)[nH]c1=O | 10 | – | · | 18 | – | – | –
Cc1ccc(C)c(-c2nnc(NC(=O)COc3ccccc3)o2)c1 | – | – | – | 21.8 | – | 20.9 | –
Cc1cc(OCC(=O)NCC(c2ccc(F)cc2)N2CCOCC2)ccc1Cl (stereo not drawn) | – | – | · | – | · | · | ·
O=C(Nc1ccc(NC(=O)c2sc3ccccc3c2Cl)cc1Cl)c1ccco1 | – | – | – | 20 | – | 28 | –
CCOc1ccc(NCc2nnc(SCC(=O)Nc3nc(-c4ccccc4)cs3)n2-c2ccccc2)cc1 | – | – | – | 28 | – | – | –
Cc1[nH]c(=O)[nH]c(=O)c1CSc1nnc(CCCCCNC(=O)OC(C)(C)C)o1 | – | – | – | 23 | – | – | –
CC(C)(C)c1ccc(C(=O)NNC(=O)CCC(=O)Nc2ccccc2)cc1 | – | – | – | – | – | · | ·
CCCc1c(C(=O)Nc2cc(C)on2)cnn1-c1ccccc1 | – | – | · | – | – | · | ·
CCCCCCSc1cc(-c2nc3ccc(C)cn3c2NCc2ccccc2)ccc1OC | – | – | – | 20.5 | – | – | –
CN(C)c1ccc(N=Cc2ccco2)cc1 | – | – | – | 18.0 | · | – | –
C#CCOCCOCCOCCNc1nc(N2CCN(C(=O)CCCCCCCCCCNC(=O)[C@H](CCCCN)n3cc(C)nn3)CC2)nc(N2CCN(C(=O)CCCCCCCCCCNC(=O)[C@H](CCCN=C(N)N)n3cc(C[C@@H](C)CC)nn3)CC2)n1 | – | – | · | 53 | · | 50 | –
COc1ccc(CNC[C@@H](CCCCN(C)Cc2ccc(OC)cc2)N2C[C@H](c3ccccc3)N(CCc3ccc(Cl)c(Cl)c3)C(=O)C2=O)cc1 | – | – | – | 39 | – | – | –
COC(=O)c1ccc(NC(=O)c2ccc(NC(=O)c3ccco3)cc2)cc1 | – | – | – | 30 | – | 26 | –
CCOC(=O)c1sc(-c2cccc(C(F)(F)F)c2)nc1O | – | – | – | 18 | – | 17 | –
COc1cccc(C(=O)Nc2ccccc2)c1 | – | – | – | – | – | · | ·
Cc1cccc(C)c1Nc1c(-c2ccccn2)nc2ccccn12 | – | – | – | 28.1 | 28.5 | – | –
NC(N)=N/N=C/c1ccc(OCc2ccc(Cl)cc2)cc1 | – | – | – | 21 | – | – | –
O=C(O)c1ccccc1-c1nc2cc(Cl)ccc2c(=O)n1O | – | – | – | 22.4 | – | 24.4 | –
Nc1ccc(S(=O)(=O)Nc2nccc(/C=C/c3ccc(Cl)cc3)n2)cc1 | – | – | – | – | – | · | ·
CCOc1ccc(C(=O)Nc2nnc(NC(=S)Nc3ccccc3)s2)cc1 | – | – | · | 19 | – | 33 | –

Compound activity from PubChem.
